Assay results: ChEMBL document CHEMBL4513216, “Probing the Open Global Health Chemical Diversity Library for Multistage-Active Starting Points for Next-Generation Antimalarials” (ACS Infect Dis, 2020)
About 8,600 (12%) of roughly 69,000 compounds showed an effect of 50% or more. The list comes from a sample in which strong results are over-represented; it also holds similar structures and randomly drawn compounds.

System: Plasmodium berghei
Assay: Screen against P. berghei liver stage (PbLuc), transformed with Luciferase, at 10uM
Type: functional, HepG2
Details: tested at 10 uM

Row | Structure (SMILES) | INHIBITION [%]
1 | COC(=O)c1ccc(-c2noc(CN(CCO)Cc3cccs3)n2)cc1 | 51
2 | COCCn1c(=O)n(Cc2cccc(F)c2F)c2cc(C(=O)O)ccc21 | 55
3 | O=C(NCC1CC1)[C@@H]1CC[C@@H]2[C@@H](CCN2Cc2ccco2)O1 | -35
4 | CCNc1nc(-c2cccnc2)c(-c2ccnc(NS(C)(=O)=O)n2)s1 | 47.1
5 | NC(=O)C1CCN(C(=O)NC2CCN(CC3CCCC3)C2)CC1 (configuration not stated) | 7.83
6 | Cc1c[nH]c(CN2CCOC(c3ccc(Cl)c(Cl)c3)C2)c(C)c1=O (configuration not stated) | 19.8
7 | c1cnc(N2CCC3(COCCN(CC4CC4)C3)C2)nc1 (configuration not stated) | 46.1
8 | CC(C)(C)C(=O)NCCCn1cncn1 | -21.9
9 | O=C1NCCN(CC2CC2)C12CCN(Cc1ccccc1)CC2 | 47.4
10 | CN(Cc1ccccn1)C(=O)C(c1ccccc1)N1CCSCC1 (configuration not stated) | 33.7
11 | Cc1nn(C)cc1C(=O)N1CCCC(c2nccn2CC2CCC2)C1 (configuration not stated) | 14.1
12 | O=C1CN(c2ccc(CNC(=O)Nc3nccs3)cc2)CCN1 | 13.8
13 | CCOCC1CN(C(=O)c2cscn2)Cc2cn(C)nc21 (configuration not stated) | 17.1
14 | CC(=O)N1CCC(N2CCN(Cc3ccc(C)o3)C(CCO)C2)CC1 (configuration not stated) | 33.7
15 | Cc1cc(C(=O)NCc2cccnc2N2CCCC(O)C2)c(C)o1 (configuration not stated) | 55
16 | O=c1[nH]nc2c(S(=O)(=O)N3CCCC3)cccn12 | 6.12
17 | COc1cccc(-c2n[nH]cc2-c2nc(CN3CCCC3)no2)c1 | 34
18 | CC(C)COc1cncc(NCC(O)c2ccco2)n1 (configuration not stated) | 20.8
19 | Cc1nc2c(c(NC(C)C)n1)CCN(C(=O)CCO)CC2 | 46.6

Row | Structure (SMILES) | INHIBITION [%]
20 | CCc1nnc(C(C)N2CCN(CCC(=O)NC3CC3)CC2)o1 (configuration not stated) | 33.1
21 | Cn1ccnc1C(NCc1ccccc1)c1ccc(F)cc1 (configuration not stated) | 32.9
22 | CCCc1cc(N2CCCC2Cn2nc(C)nc2C)n2ncnc2n1 (configuration not stated) | 53.4
23 | Fc1ccc(C(CNc2ccncn2)N2CCCC2)cc1 (configuration not stated) | 45
24 | c1csc(C2(NCc3csc(C4CC4)n3)CCCC2)n1 | -9.44
25 | Cc1nccn1-c1cncc(C2CCCN2Cc2ccccc2)n1 (configuration not stated) | 36.7
26 | O=C(COc1ccccc1)N1C[C@@H]2COC[C@]2(COc2cccnc2)C1 | 50.3
27 | CCNC(=O)CN1CCC(OCC2CCCO2)CC1 (configuration not stated) | 68.8
28 | Cc1cnc(CN(C)C2CCN(Cc3ccc(Cl)s3)C2)o1 (configuration not stated) | 60
29 | CSCC[C@H](NC(C)=O)c1nc(CC(C)C)n[nH]1 | -24.7
30 | CN(C)C(=O)NCc1cc2n(n1)CCCN(CC1[C@H]3CNC[C@@H]13)C2 (some centres not stated) | -14.6
31 | COCC(=O)N1CCN(C(=O)Cc2cccs2)[C@H]2CS(=O)(=O)C[C@H]21 | -6.11
32 | Cc1nn(C)c(Cl)c1C(=O)NCC(c1ccsc1)N(C)C (configuration not stated) | 36.4
33 | Cc1cc(N2CCC3(CCCN(CCO)C3=O)C2)nc(C)c1C#N (configuration not stated) | 38
34 | O=C(CCC1CCCO1)NCCN1CCCCC1 (configuration not stated) | 52.2
35 | CCS(=O)(=O)Nc1ccc2oc(C)c(C(C)=O)c2c1 | 28.5
36 | COc1cccc(C(=O)NS(=O)(=O)c2cc(Cl)sc2Cl)c1OC(F)F | 45.7
37 | CS(=O)(=O)N1CCc2nc(NC(=O)Nc3c(F)cccc3F)sc2C1 | 9.54
